Bioassay records deposited in PubChem by The Scripps Research Institute Molecular Screening Center.
Compounds with a hit are over-represented: about 4.8% of the library has one in this group of screens.
ssDAF-12 act: activators of S. stercoralis DAF-12 nuclear receptor; HEK293 ssDAF-12/GRIP1 lit1-tk-luc reporter, luminescence; % of 3 µM dafachronic acid response; activation, % at 6.8 µM; actives 1% (n = 370,000); AID 652126;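 active means activation above the mean over all tested compounds plus 3 SD, cut at about 0.9% in these data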;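 further: 0% = DMSO-only wells and 100% = 3 µM delta7-dafachronic acid wells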
SMARCA2 activ: SMARCA2 function activation, primary screen; MG213 cells, MMTV-luciferase reporter, dexamethasone, overnight; activation, % at 9.1 µM; actives 1% (n = 370,000); AID 652017; in the data active means activation above about 7.8%;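 further: 0% = vehicle wells and 100% = reference activator wells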
DAX1 inh-1: inhibits human nuclear receptor DAX1; P51843; HEK293 Gal4-DAX1 luciferase reporter, luminescence; inhibition, % at 6.75 µM; actives 0.99% (n = 340,000);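 active means inhibition above the mean over all tested compounds plus 3 SD, cut at about 4.2% in these data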;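 further: 0% = DAX1-transfected cells with DMSO and 100% = empty-vector control cells with DMSO; inhibition shows as a rise in luminescence from relieved DAX1 repression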
Target sequence (P51843 207-470 limits assumed): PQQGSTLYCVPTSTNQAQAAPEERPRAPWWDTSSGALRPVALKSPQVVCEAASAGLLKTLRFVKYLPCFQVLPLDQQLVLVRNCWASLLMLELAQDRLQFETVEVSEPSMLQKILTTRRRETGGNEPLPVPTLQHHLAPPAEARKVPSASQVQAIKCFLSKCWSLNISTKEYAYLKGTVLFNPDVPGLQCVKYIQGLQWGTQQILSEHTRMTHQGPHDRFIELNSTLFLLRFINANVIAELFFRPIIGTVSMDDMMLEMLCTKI
DAX1 inh-2: DAX1 (NR0B1) inhibition, primary screen; HEK293T StAR-luciferase reporter, SF-1/DAX-1 repression relief; inhibition, % at 6.8 µM; actives 1.1% (n = 370,000);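 active means inhibition above the mean over all tested compounds plus 3 SD, cut at about 3.6% in these data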;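 further: 0% = DAX-1 cells with DMSO and 100% = cells lacking DAX-1 with DMSO; higher inhibition means more luminescence from relief of DAX-1 repression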
hcDAF12 agonist: H. contortus DAF-12 activation, primary screen; HEK293 hcDAF-12 lit1-tk-luc reporter, luminescence; 0% DMSO, 100% Δ7-dafachronic acid; activation, % at 6.8 µM; actives 1.4% (n = 370,000); AID 652067;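 active means activation above the mean of all tested compounds plus 3 SD, cut at about 5.5% in these data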;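 further: 100% = response to 3 µM Δ7-dafachronic acid high control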
hgDAF-12 ag: hgDAF-12 agonism, primary luciferase screen. HEK293 GAL4-hgDAF12 UAS-luciferase reporter, agonist luminescence; normalized to butyrate control. activation, % at 6.8 µM. actives 1.8% (n = 370,000). AID 687014;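 active means activation above a cutoff set at the mean of all screened compounds plus 3 SD, cut at about 10% in these data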;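 further: 0% = DMSO wells and 100% = sodium butyrate wells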
DAX1 inh confirm: confirmation of human DAX1 (NR0B1) inhibitors; actives 87% (n = 2,400); shares compounds with DAX1 inh-2; inhibition, % at 6.8 µM; HEK293T StAR-promoter luciferase reporter, SF-1/DAX-1 repression;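 active means inhibition above the average of every tested compound plus 3 SD, cut at about 3.8% in these data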;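 further: 0% = DAX-1 cells with DMSO and 100% = no DAX-1 control cells with DMSO; active compounds raise luminescence by relieving repression of the StAR reporter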
SF1 mutant ctr: counter-screen for DAX1 inhibitors: nonselective inhibitors with SF-1 AF2 mutant. actives 78% (n = 2,400). inhibition, % at 6.8 µM. HEK293 StAR-luciferase, luminescence. shares compounds with DAX1 inh-2. AID 652136;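 active means inhibition above the mean of all tested compounds plus 3 SD, cut at about 3% in these data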;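 further: 0% = DAX-1 transfected cells with DMSO and 100% = cells without DAX-1 with DMSO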
SMARCA2 act conf: confirmation of SMARCA2 (BRM) function activators | shares compounds with SMARCA2 activ | MG213 cells, MMTV-luciferase with dexamethasone, luminescence, overnight; MG213 cells expressing E1A, Rb sequestered; DMSO wells 0%, reference activator 100% | activation, % at 9.1 µM | actives 30% (n = 3,500) | AID 652260;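 active means activation above its plate's cutoff, the mean activation of tested wells plus 3 SD, cut at about 7.9% in these data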
VP16 Luc act: activates GAL4-VP16 luciferase, flagging SMARCA2 activator hits. AID 686939. activation, % at 9.1 µM. HEK293 GAL4-VP16 pG5luc reporter, luciferase luminescence; scaled: DMSO wells 0%, SAHA wells 100%. actives 41% (n = 3,500). shares compounds with SMARCA2 activ;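 active means activation above the solvent-only control well mean plus 3 SD, averaged across control plates, cut at about 5.2% in these data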
LXR ag: LXR-beta agonism as hcDAF-12 counter-screen; HEK293 Gal4-LXR tk-luc reporter, luminescence, 24 h; normalized: DMSO 0%, positive control 100%; activation, % at 6.8 µM; 3,400 tested, under 10 active; shares compounds with hcDAF12 agonist;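 active means mean percent activation of the reporter above a cutoff set as the average over tested compounds plus their standard deviation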
Target sequence (P55055 whole entry, looked up, the tested form may be a part): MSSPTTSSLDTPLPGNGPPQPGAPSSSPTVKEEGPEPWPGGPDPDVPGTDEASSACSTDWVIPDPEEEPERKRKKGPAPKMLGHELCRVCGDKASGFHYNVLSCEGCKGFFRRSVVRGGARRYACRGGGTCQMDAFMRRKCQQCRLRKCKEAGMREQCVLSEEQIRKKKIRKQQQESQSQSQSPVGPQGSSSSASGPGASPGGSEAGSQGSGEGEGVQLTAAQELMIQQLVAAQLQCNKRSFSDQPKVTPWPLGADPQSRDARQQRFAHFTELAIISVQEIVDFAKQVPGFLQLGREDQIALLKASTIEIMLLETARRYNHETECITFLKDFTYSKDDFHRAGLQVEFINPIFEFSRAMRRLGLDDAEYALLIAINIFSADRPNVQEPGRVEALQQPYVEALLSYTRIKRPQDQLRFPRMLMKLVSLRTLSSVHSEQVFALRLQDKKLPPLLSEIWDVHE
hcDAF12 conf: hcDAF-12 agonism, confirmation assay | actives 61% (n = 3,400) | activation, % at 6.8 µM | AID 743032 | shares compounds with hcDAF12 agonist | HEK293 hcDAF-12 lit1-tk-luc reporter, luminescence; % of Δ7-dafachronic acid response;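 active means mean activation across triplicate tests above the threshold derived from the earlier primary screen, cut at about 5.5% in these data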;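 further: 0% = DMSO only wells and 100% = 3 µM Δ7-dafachronic acid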
hgDAF12 ag: confirmation of H. glycines DAF-12 agonists | shares compounds with hgDAF-12 ag | AID 743050 | HEK293 GAL4-hgDAF12 luciferase reporter, agonist mode; percent of butyrate response | actives 80% (n = 3,300) | activation, % at 6.8 µM;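 active means mean activation over triplicate wells above the hit cutoff derived from the earlier primary screen, cut at about 11% in these data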;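 further: 0% = DMSO low control and 100% = 2 mM sodium butyrate high control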
LXR ag 2: LXR-beta agonism as DAF-12 counter-screen; shares compounds with hgDAF-12 ag; HEK293 Gal4-LXR luciferase reporter, 24 h; activation, % at 6.8 µM; 3,300 tested, under 10 active; AID 743051;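 active means mean activation of the triplicate above a set limit carried over from the primary screen, none filed active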
Numbers without * were called inactive; nt = not tested or not shown.

SMILES | ssDAF-12 act | SMARCA2 activ | DAX1 inh-1 | DAX1 inh-2 | hcDAF12 agonist | hgDAF-12 ag | DAX1 inh confirm | SF1 mutant ctr | hgDAF12 ag | LXR ag 2 | others
CCCn1c2ccccc2c2nnc(SCCN3CCOCC3)nc21 | -2 | -1 | -2 | -1 | -3 | -3 | nt | nt | nt | nt
Cc1c(C(=O)N2c3ccccc3CC2C)oc2ccccc12 (configuration not stated) | 2.3* | 5 | 3 | 5.3* | 11* | 18* | 8.8* | 6.1* | 20* | 1 | LXR ag=1;hcDAF12 conf=17*
O/N=C/c1ccc2cccc(OCc3ccccc3)c2n1 | -1 | -2 | 2 | 0 | 0 | -1 | nt | nt | nt | nt
CN(C)/C=C/C(=O)c1ccncc1 | -1 | -1 | 0 | 0 | -1 | 3 | nt | nt | nt | nt
COc1ccc2oc3cc(NCCN(C)C)ccc3c(=O)c2c1 | 2.2* | 21* | nt | 16* | 9.2* | 43* | 22* | 13* | 42* | 1 | SMARCA2 act conf=38*;VP16 Luc act=13*;LXR ag=2;hcDAF12 conf=8.4*
CC(=O)Nc1ccc2oc(-c3ccccc3Br)nc2c1 | 0 | 3 | 0 | 5.5* | 8.3* | 15* | 13* | 4.7* | 16* | 1 | LXR ag=1;hcDAF12 conf=4
COc1cccc(NC(=O)Nc2nc(SC(C)(C)C)ns2)c1 | -2 | -3 | -3 | -1 | -2 | -1 | nt | nt | nt | nt
Cc1cc(C(=O)CSc2nncs2)c(C)n1Cc1ccco1 | 0 | 5 | -2 | 4.8* | 5 | 16* | 9.8* | 5.3* | 13* | 1
CN(C)CCC(=O)N1C/C(=C/c2ccccc2)C(=O)/C(=C\c2ccccc2)C1 | -3 | -14 | -6 | -7 | -4 | -13 | nt | nt | nt | nt
COc1ccc(-c2cc(-c3ccccc3)n[nH]2)c(O)c1 | 0 | 4 | 2 | 5.5* | 4 | 16* | 6.3* | 5.5* | 16* | 1
CNC(=S)NNC(=O)c1sc2cc(C(F)(F)F)cnc2c1-c1cccnc1 | -1 | 0 | 0 | -1 | -1 | -5 | nt | nt | nt | nt
Cc1cc(C(=O)N2CCN(S(=O)(=O)c3ccc(C)c(C)c3)CC2)no1 | -1 | -1 | 1 | -1 | -3 | 1 | nt | nt | nt | nt
O=C(/C=C\Nc1ccccc1Br)c1ccc2c(c1)OCO2 | 1 | -2 | -5 | 5.3* | 9.4* | 17* | 9.6* | 2 | 16* | 1 | LXR ag=2;hcDAF12 conf=17*
CC(C)Nc1ncnc2c1cnn2-c1ccc(Cl)cc1 | 1 | 3 | -1 | 4.8* | 4 | 16* | 11* | 3 | 4 | 1
O=C(COc1ccccc1[N+](=O)[O-])NCC1(N2CCCCC2)CCCCC1 | 0 | -2 | 0 | 1 | 1 | 2 | nt | nt | nt | nt
CCOc1ccc(C(C)=O)cc1COC(=O)C1=COCCO1 | -1 | -1 | 0 | 0 | -1 | 4 | nt | nt | nt | nt
O=C(O)/C=C/c1ccc([N+](=O)[O-])o1 | -2 | -4 | 0 | 0 | -2 | 3 | nt | nt | nt | nt
O=C1C(=Cc2cccs2)CCc2ccccc21 | 1.4* | 10* | nt | 7.7* | 9.4* | 18* | 12* | 6.2* | 18* | 1 | SMARCA2 act conf=8.2*;VP16 Luc act=7.0*;LXR ag=2;hcDAF12 conf=8.7*
COc1ccc(/C=C2\SC(=O)N(CCNC(=O)C3CC4C=CC3C4)C2=O)cc1 (configuration not stated) | 0 | 5 | 3 | 5.5* | 3 | 21* | 8.6* | 4.3* | 23* | 1
NS(=O)(=O)c1ccc(NC(=O)CCCCCN2C(=O)c3ccccc3C2=O)cc1 | 0 | 0 | 0 | -2 | 0 | -2 | nt | nt | nt | nt
O=C(OCC(=O)N1CCN(c2ccccc2)CC1)c1ccccc1[N+](=O)[O-] | 0 | 6 | 3 | 6.2* | 4 | 15* | 9.4* | 3.6* | 10 | 1
COc1ccc(/C=C/C(=O)Nc2ccccc2C(=O)O)cc1 | 0 | 2 | -2 | 5.2* | 6.2* | 14* | 7.9* | 3 | 11* | 1
Cc1cc(C)cc(NC(=O)N2CCc3ccccc3C2)c1 | 0 | 2 | 1 | 2 | 1 | 5 | nt | nt | nt | nt
CC(C)Oc1cccc(-c2n[nH]c(=S)n2N=Cc2cccc([N+](=O)[O-])c2)c1 | -1 | 3 | nt | -1 | -2 | -3 | nt | nt | nt | nt
O=C(Nc1cccc(Br)c1)c1cc2ccccc2o1 | 0 | 0 | 4.3* | 5.1* | 9.1* | 26* | 12* | 7.0* | 21* | 1 | LXR ag=1;hcDAF12 conf=5.9*
CCC(C)(O)C(=O)N[C@H]1CCCN1C(=O)/C=C/c1ccccc1 (some centres not stated) | -1 | -1 | 2 | 0 | 0 | 1 | nt | nt | nt | nt
Cc1ccc(S(=O)(=O)n2ccc(-c3c(-c4ccc(F)cc4)noc3C)n2)cc1 | -1 | -3 | nt | -4 | -3 | 0 | nt | nt | nt | nt
COc1ccc(Br)cc1Cn1nnc(C(=O)Nc2ccc3c(c2)OCCO3)c1N | -2 | 2 | 0 | -1 | -2 | -3 | nt | nt | nt | nt
Cc1ccc(/C=C2/CCc3c([nH]c4ccccc34)C2=O)cc1 | 1 | 8.2* | 3 | 5.3* | 10* | 18* | 24* | 9.1* | 22* | 1 | SMARCA2 act conf=3;VP16 Luc act=11*;LXR ag=2;hcDAF12 conf=5.8*
